Experimental findings from PubChem BioAssay (EPA / NIEHS) are described below.

As usually defined, the AC50 is the midpoint of the concentration-response curve, whichever way the signal moves.

Activity calls are given as the source filed them. The calls were made as follows: active = hit-call score of the fitted dose curve at least 0.9, where 1 is the maximum; inactive = score below 0.9.

Read-out in this test: Macrophage colony-stimulating factor (MCSF), CSF1 (gene 1435)
Nature of the test: BSK_LPS_MCSF: BioMAP Diversity Plus: LPS Assay for Macrophage colony-stimulating factor (MCSF) Biomarker Activity (AID 2283083). The following applies: primary human HUVEC with PBMC; actives raise or lower the signal. A digest of the protocol: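 Bidirectional fit versus DMSO of ELISA-measured M-CSF in co-cultured human umbilical vein endothelial cells and PBMC, sampled 24 h after dosing.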
Consider `CCCCN1C(=O)[C@@H]([C@H](O)C2CCCCC2)NC(=O)C12CCN(Cc1ccc(Oc3ccc(C(=O)O)cc3)cc1)CC2`, for which the result was inactive.

As to `C[Si](C)(C)C(F)(F)C(F)(F)C(F)(F)F`, the outcome was inactive. For `OCc1c[nH]c2ccccc12`, the half-maximal activity concentration (AC50) was 3.97 µM (active). On to `C[C@]12C=CC(=O)C=C1CC[C@H]1[C@@H]3C[C@@H](O)[C@](O)(C(=O)CO)[C@@]3(C)C[C@H](O)[C@@]12F`, for which the result was inactive. Regarding `S=P(N1CC1)(N1CC1)N1CC1`, the result was inactive. With `CCCOc1ccc(S(=O)(=O)N2CCN(CC)CC2)cc1-c1nc2c(CC)n(Cc3ccccn3)nc2c(=O)[nH]1`, the outcome was inactive. As for `Cc1ccc(S(=O)(=O)NC(=O)NN2CCCCCC2)cc1`, the result was inactive. Still for that read-out and setting: the value for `CC(C)c1nnc2ccc(-c3ocnc3-c3cc(F)ccc3F)cn12` was “inactive”. Turning to `CCCCCCCCCCCCCCO`, the AC50 is 31.5 µM (active). On to `OC[C@H]1O[C@@](CO)(O[C@H]2O[C@H](CO)[C@@H](O)[C@H](O)[C@H]2O)[C@@H](O)[C@@H]1O`, for which the result was inactive. `COCc1nnc(-c2ccc[n+]([O-])c2)n1-c1c(Cl)c(Cl)cc2[nH]c(=O)c(=O)[nH]c12`: the result was inactive.

As to `O=C(Cl)C(F)(F)C(F)(F)C(F)(F)C(=O)Cl`, the outcome was inactive. On to `OC(CCl)CCl`, for which the outcome was inactive. Regarding `CCn1nc(C)c2c1C(=O)NCC(c1ccc(O)cc1)=N2`, the result was inactive. The same measure, in the same setting: the value for `O=S1(=O)CCCO1` was “inactive”. As to `c1ccc(C(O[C@@H]2CCCN(CCc3ccc4c(c3)OCO4)C2)c2ccccc2)cc1`, the AC50 was 29.8 µM (active).

Regarding `O=S(=O)(O)CCC(F)(F)C(F)(F)C(F)(F)C(F)(F)C(F)(F)C(F)(F)F`, the outcome was inactive.
